Experiment: High-throughput drug toxicity screening in the BPDCN cell line Gen2.2 (AID 1224824)
Details: Gen2.2 BPDCN cells; at 45.8 µM (top of the series) unless noted
Description: Blastic plasmacytoid dendritic cell neoplasm (BPDCN) is a rare, aggressive and largely incurable hematologic malignancy originating from plasmacytoid dendritic cells (pDCs). Although an initial response to chemotherapy is common, BPDCN prognosis is extremely poor and most patients relapse with drug-resistant disease leading to a median overall survival of ~1 year after diagnosis. To explore novel potential therapeutic strategies in BPDCN, we performed a high-throughput drug toxicity screening in BPDCN cell liens, using of a library of 1,912 small molecules, enriched for compounds that are either approved or in early stages of development for cancer therapy.
A total of 500 exponentially growing Gen2.2 cells were seeded per well in 5 uL of media (RPMI + Glutamine, without phenol red plus10% FBS and 1X Pen/Strep) into 1536-well solid white high base tissue culture treated Greiner One Bio Plates (789173-F), using a multidrop combi dispenser and a small sterile cassette. Compounds and controls totaling 23nL per well (negative control DMSO and positive control 9.2 uM Bortezomib-final) were immediately added to the plates using a 1536 head pin tool from Kalypsys. The plates were then covered with stainless steel gasket lids from Kalypsys and incubated for 48 hours at 37C under 95% relative humidity with 5% CO2. After 48 hours, the plates were removed and allowed to reach room temperature before 3 uL of Cell Titer Glo reagent (Promega) were added using an Aurora Flying Reagent Dispenser Bioraptor. The plates were then spun at 1000 rpms to remove bubbles and incubated for 15 minutes at room temperature before reading on a ViewLux using a luminescent filter with a 10 second exposure. The relative luciferase units were used to calculated percent activity using DMSO as 100% and Bortezomib as 0%.

For `COc1ccccc1-c1cccc(-c2c(O)c3cc(C#N)c(Cl)cc3[nH]c2=O)c1`, which cell viability, % of control (lower = more cytotoxic) is on record?
The cell viability, % of control (lower = more cytotoxic) was 52.6% [at 92.2 µM].

With `C1COC(NC(C2CC2)C2CC2)=N1` as the compound, how does the cell viability, % of control (lower = more cytotoxic) read?
Its cell viability, % of control (lower = more cytotoxic) is 33.1%.

With `CC(C)(C)OC(=O)CN(Cc1ccc(Cl)cc1)Cc1ccc([N+](=O)[O-])s1` as the compound, how does the cell viability, % of control (lower = more cytotoxic) read?
Its cell viability, % of control (lower = more cytotoxic) is 18.4%.

Which cell viability, % of control (lower = more cytotoxic) does the source give for `CCCC(CCC)C(=O)O` here?
Its cell viability, % of control (lower = more cytotoxic) is 83.8%.

Which cell viability, % of control (lower = more cytotoxic) does the source give for `CNC(=O)c1ccc(C)c(-n2c(C)cc(OCc3ccc(F)cc3F)c(Br)c2=O)c1` here?
Its cell viability, % of control (lower = more cytotoxic) is 140%.

With `Nc1nccc(-c2ccc3noc(-c4ccc(Cl)cc4)c3c2)n1` as the compound, how does the cell viability, % of control (lower = more cytotoxic) read?
Its cell viability, % of control (lower = more cytotoxic) is 68.4%.

With `COc1ccc(CCN2CCN(CCCc3ccccc3)CC2)cc1OC` as the compound, how does the cell viability, % of control (lower = more cytotoxic) read?
The cell viability, % of control (lower = more cytotoxic) was 340%.

Which cell viability, % of control (lower = more cytotoxic) does the source give for `NC(=O)c1ccc(-c2nc(-c3ccc4c(c3)OCO4)c(-c3ccccn3)[nH]2)cc1` here?
Its cell viability, % of control (lower = more cytotoxic) is 624%.

For `Cc1ccccc1C(OCCN(C)C)c1ccccc1` (stereo not given), which cell viability, % of control (lower = more cytotoxic) is on record?
The cell viability, % of control (lower = more cytotoxic) was 149%.

For `CCCCCCCc1ccc(CCc2cccc(O)c2C(=O)O)cc1`, which cell viability, % of control (lower = more cytotoxic) is on record?
The cell viability, % of control (lower = more cytotoxic) was 161%.

For `CC[C@H](Nc1ncnc2nc[nH]c12)c1nc2cccc(F)c2c(=O)n1-c1ccccc1`, which cell viability, % of control (lower = more cytotoxic) is on record?
Its cell viability, % of control (lower = more cytotoxic) is 4.94%.

With `CC1(C)Cc2c(-c3ccccc3)c(-c3ccc(Cl)cc3)c(CC(=O)O)n2C1` as the compound, how does the cell viability, % of control (lower = more cytotoxic) read?
The cell viability, % of control (lower = more cytotoxic) was 71.9%.

With `NNCCc1ccccc1` as the compound, how does the cell viability, % of control (lower = more cytotoxic) read?
Its cell viability, % of control (lower = more cytotoxic) is 133%.

With `CN(C)c1ccc(Nc2nc(N)n(C(=O)c3c(F)cccc3F)n2)cc1` as the compound, how does the cell viability, % of control (lower = more cytotoxic) read?
Its cell viability, % of control (lower = more cytotoxic) is 73.4%.

For `O=C(C=Cc1ccc(/C=C/C(=O)Nc2ccc(C3=NCCN3)cc2)cc1)Nc1ccc(C2=NCCN2)cc1`, which cell viability, % of control (lower = more cytotoxic) is on record?
The cell viability, % of control (lower = more cytotoxic) was 203%.

With `N=c1nc(N2CCCCC2)cc(N)n1O` as the compound, how does the cell viability, % of control (lower = more cytotoxic) read?
The cell viability, % of control (lower = more cytotoxic) was 450%.

With `CC(C)(N)C(=O)N[C@H](COCc1ccccc1)C(=O)N1CCC2(CC1)CN(S(C)(=O)=O)c1ccccc12` as the compound, how does the cell viability, % of control (lower = more cytotoxic) read?
The cell viability, % of control (lower = more cytotoxic) was 14.7%.

For `CS(=O)(=O)c1cccc(CNc2nc(Nc3ccc4c(c3)CCC(=O)N4)ncc2C(F)(F)F)c1`, which cell viability, % of control (lower = more cytotoxic) is on record?
The cell viability, % of control (lower = more cytotoxic) was 13.6%.

With `COc1ccc2nc(S(=O)Cc3ncc(C)c(OC)c3C)[nH]c2c1` (stereo not given) as the compound, how does the cell viability, % of control (lower = more cytotoxic) read?
Its cell viability, % of control (lower = more cytotoxic) is 138%.

For `C[C@]1(c2nc3c(C(N)=O)cccc3[nH]2)CCCN1`, which cell viability, % of control (lower = more cytotoxic) is on record?
The cell viability, % of control (lower = more cytotoxic) was 50.9%.

With `CCC(C)(C)C(=O)O[C@H]1C[C@@H](C)C=C2C=C[C@H](C)[C@H](CC[C@@H]3C[C@@H](O)CC(=O)O3)[C@H]21` as the compound, how does the cell viability, % of control (lower = more cytotoxic) read?
Its cell viability, % of control (lower = more cytotoxic) is 26.7%.

For `CN[C@@H](C)C(=O)N[C@H]1CCCC[C@H]2CC[C@@H](C(=O)N[C@@H](c3ccccc3)c3cn(CCCCc4ccc(CCCCn5cc([C@@H](NC(=O)[C@@H]6CC[C@@H]7CCCC[C@H](NC(=O)[C@H](C)NC)C(=O)N76)c6ccccc6)nn5)cc4)nn3)N2C1=O`, which cell viability, % of control (lower = more cytotoxic) is on record?
The cell viability, % of control (lower = more cytotoxic) was 28%.

Which cell viability, % of control (lower = more cytotoxic) does the source give for `Cc1ccc(N(CC2=NCCN2)c2cccc(O)c2)cc1` here?
The cell viability, % of control (lower = more cytotoxic) was 80.5%.

For `OCCC#Cc1nc(-c2ccc(F)cc2)c(-c2ccncc2)n1CCCc1ccccc1`, which cell viability, % of control (lower = more cytotoxic) is on record?
Its cell viability, % of control (lower = more cytotoxic) is 98.7%.

Which cell viability, % of control (lower = more cytotoxic) does the source give for `OCCn1cc(-c2cnc3nnn(Cc4ccc5ncccc5c4)c3n2)cn1` here?
The cell viability, % of control (lower = more cytotoxic) was 140%.

With `Cc1c(C)c2c(c(C)c1O)CCC(C)(COc1ccc(CC3SC(=O)NC3=O)cc1)O2` (stereo not given) as the compound, how does the cell viability, % of control (lower = more cytotoxic) read?
Its cell viability, % of control (lower = more cytotoxic) is 31.1%.

With `Fc1ccc(Cl)cc1-c1nc(Nc2ccncc2)c2nccnc2n1` as the compound, how does the cell viability, % of control (lower = more cytotoxic) read?
The cell viability, % of control (lower = more cytotoxic) was 443%.

With `Cc1cc(SCc2sc(-c3ccc(C(F)(F)F)cc3)nc2C)ccc1OCC(=O)O` as the compound, how does the cell viability, % of control (lower = more cytotoxic) read?
The cell viability, % of control (lower = more cytotoxic) was 101%.

Which cell viability, % of control (lower = more cytotoxic) does the source give for `Cc1cc2c(C(C)C)c(O)c(O)c(C=O)c2c(O)c1-c1c(C)cc2c(C(C)C)c(O)c(O)c(C=O)c2c1O` here?
The cell viability, % of control (lower = more cytotoxic) was 14.5%.

Which cell viability, % of control (lower = more cytotoxic) does the source give for `CC[C@@H](C)[C@H](NC(=O)[C@H](CC1CCCCC1)NC(=O)c1ccno1)C(=O)N1CCC2(CCc3ccccc32)CC1` here?
The cell viability, % of control (lower = more cytotoxic) was 168%.

Which cell viability, % of control (lower = more cytotoxic) does the source give for `CC(C)NCC(O)COc1ccc(COCCOC(C)C)cc1` (stereo not given) here?
Its cell viability, % of control (lower = more cytotoxic) is 123%.

Which cell viability, % of control (lower = more cytotoxic) does the source give for `CC1(C)CNc2cc(NC(=O)c3cccnc3NCc3ccncc3)ccc21` here?
The cell viability, % of control (lower = more cytotoxic) was 230%.

For `O=S(=O)(N=Cc1c(O)ccc2ccccc12)c1cccs1`, which cell viability, % of control (lower = more cytotoxic) is on record?
The cell viability, % of control (lower = more cytotoxic) was 98%.

With `Cc1n[nH]c(C)c1Cc1sc2c(c1C(=O)N1C[C@H](O)CO1)c(=O)n(C)c(=O)n2CC(C)C` as the compound, how does the cell viability, % of control (lower = more cytotoxic) read?
The cell viability, % of control (lower = more cytotoxic) was 109%.

With `Cc1cnc(Nc2ccc(OCCN3CCCC3)cc2)nc1Nc1cccc(S(=O)(=O)NC(C)(C)C)c1` as the compound, how does the cell viability, % of control (lower = more cytotoxic) read?
The cell viability, % of control (lower = more cytotoxic) was 112%.

Which cell viability, % of control (lower = more cytotoxic) does the source give for `CO[C@@H]1[C@H](N(C)C(=O)c2ccccc2)C[C@H]2O[C@]1(C)n1c3ccccc3c3c4c(c5c6ccccc6n2c5c31)C(=O)NC4` here?
Its cell viability, % of control (lower = more cytotoxic) is 21.1%.

Which cell viability, % of control (lower = more cytotoxic) does the source give for `COc1ccc(-c2oc3cc(OC)ccc3c2C(=O)c2ccc(C#N)cc2)cc1` here?
Its cell viability, % of control (lower = more cytotoxic) is 84.5%.

Which cell viability, % of control (lower = more cytotoxic) does the source give for `Cc1ccc(-n2nc(C(C)(C)C)cc2NC(=O)Nc2ccc(OCCN3CCOCC3)c3ccccc23)cc1` here?
The cell viability, % of control (lower = more cytotoxic) was 240%.

For `Cc1ccccc1C(C(=O)NC1CCCC1)N(C(=O)Cn1cnc2ccccc21)c1cccc(F)c1` (stereo not given), which cell viability, % of control (lower = more cytotoxic) is on record?
The cell viability, % of control (lower = more cytotoxic) was 30.2%.

For `c1ccc([C@H]2CN3CCSC3=N2)cc1`, which cell viability, % of control (lower = more cytotoxic) is on record?
Its cell viability, % of control (lower = more cytotoxic) is 200%.

— PubChem BioAssay (NCATS)
